Sampled rows, rich in hits. Any-hit rate of the full collection: about 2.3%.
Pf Dd2 growth: blocks growth of Plasmodium falciparum Dd2 parasites; P. falciparum Dd2 growth, SYBR Green, 72 h; stronger effect = lower value; activity change, % at 10 µM; hit rate 2.3% among 94,000; in the data active = activity change below about -80%; inconclusive = no clear call, values can overlap the other calls
C diff HTS: inhibitors of Clostridium difficile growth. Clostridium difficile clinical isolate growth, OD600, 24 h; stronger effect = lower value. growth activity, negative = inhibition, % at 16 µg/mL (by protocol). hit rate 0.25% among 86,000. AID 1259249;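 active = mean growth activity at or below -80% and every replicate also at or below -80%; inconclusive = mean at or below -80% but some replicate above -80%; inactive = mean growth activity above -80%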;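 also: 0% = DMSO wells and -100% = levofloxacin 16 µg/mL wells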
* hit, by the source's call; u = inconclusive; x = not tested or not shown.

SMILES	Pf Dd2 growth	C diff HTS
C[C@H]1CN([C@@H](C)CO)C(=O)Cc2cc(NC(=O)Cn3cnnn3)ccc2O[C@H]1CN(C)S(=O)(=O)c1cccs1	-5	-4
OC[C@@H]1[C@H](c2ccccc2)[C@@H](CNCC2CCC2)N1CC1CC1	-24	18
C[C@@H]1CCCCO[C@@H](CN(C)CC2CCCCC2)[C@@H](C)CN([C@@H](C)CO)C(=O)c2cc(NC(=O)Nc3ccc4c(c3)OCO4)ccc2O1	-66	-3
O=C(C[C@@H]1CC[C@H]2[C@@H](COC[C@H](O)CN2C(=O)Nc2ccc(F)cc2)O1)NC1Cc2ccccc2C1	-3	x
CC(=O)N1CC[C@H]2[C@H](CO)Nc3ccc(-c4ccccc4)cc3[C@H]21	13	-16
CCCNC(=O)N1CC2(C1)CN(S(C)(=O)=O)[C@@H](CO)c1c2c2ccc(OC)cc2n1C	43	-10
COc1ccc(NC(=O)Nc2ccc3c(c2)CC(=O)N([C@@H](C)CO)C[C@H](C)[C@@H](CN(C)C(=O)Nc2ccc(F)cc2)O3)cc1	-85*	-4
Cc1cccc(S(=O)(=O)N(C)C[C@H]2OCc3cnnn3CCCC(=O)N([C@H](C)CO)C[C@@H]2C)c1	9	-3
Cc1ccc(-c2ccc([C@@H]3[C@@H](CO)N4CCCCN(C(=O)Nc5cccc(F)c5)C[C@@H]34)cc2)cc1	-20	65
Cc1noc(C)c1NC(=O)Nc1ccc2c(c1)C(=O)N([C@H](C)CO)C[C@@H](C)[C@H](CN(C)C(=O)Nc1ccc(C(F)(F)F)cc1)OCCCC[C@@H](C)O2	-35	4
C[C@@H]1CN([C@H](C)CO)C(=O)c2cccc(NC(=O)c3cnccn3)c2O[C@H]1CN(C)C(=O)NC1CCCCC1	-13	0
C[C@@H]1CN([C@H](C)CO)C(=O)c2cccc(NC(=O)Nc3ccccc3)c2O[C@@H]1CN(C)Cc1ccc(C(=O)Nc2ccccc2N)cc1	-91*	1
CC(C)CC#Cc1ccc2c(c1)O[C@H](CN(C)Cc1ccccc1)[C@H](C)CN([C@@H](C)CO)S2(=O)=O	-64	18
COc1cccc(CNC(=O)[C@@H]2[C@@H](CO)[C@@H]3Cn4c(cccc4=O)[C@H]2N3C(=O)C2CCCC2)c1	51	-3
C[C@H](CO)N1C[C@H](C)[C@@H](CN(C)C(=O)C2CCCCC2)OCCCC[C@H](C)Oc2ccc(NC(=O)Nc3ccc(F)cc3)cc2C1=O	1	-1
CNC[C@@H]1OCCCC[C@H](C)Oc2ccc(NC(=O)c3ccccc3)cc2C(=O)N([C@@H](C)CO)C[C@@H]1C	7	-2
CO[C@H]1CN(C)C(=O)c2cc(NC(=O)C3CC3)ccc2OC[C@H](C)N(Cc2cc(F)ccc2F)C[C@H]1C	-88*	x
C[C@@H]1CN([C@H](C)CO)C(=O)c2cc(NC(=O)C3CC3)ccc2O[C@@H]1CN(C)CC1CCCCC1	34	7
C[C@@H]1CN([C@H](C)CO)C(=O)c2cc(NS(=O)(=O)c3cn(C)cn3)ccc2O[C@@H]1CN(C)S(C)(=O)=O	25	x
COc1ccc(NC(=O)Nc2ccc3c(c2)C(=O)N([C@@H](C)CO)C[C@H](C)[C@@H](CN(C)CC2CC2)OCCCC[C@H](C)O3)cc1	-90*	x
C[C@@H]1CN([C@@H](C)CO)C(=O)c2cccc(NS(=O)(=O)c3cccs3)c2O[C@@H]1CN(C)Cc1ccc(-c2ccccc2)cc1	-24	24
Cc1noc(C)c1S(=O)(=O)Nc1ccc2c(c1)C(=O)N([C@@H](C)CO)C[C@@H](C)[C@@H](CN(C)C(=O)Nc1ccc(C(F)(F)F)cc1)OCCCC[C@H](C)O2	-82*	3
C[C@@H]1CN([C@@H](C)CO)S(=O)(=O)c2ccc(/C=C/c3ccccc3)cc2O[C@H]1CN(C)Cc1cncnc1	-89*	-7
C[C@@H]1CN([C@@H](C)CO)C(=O)c2cc(-c3cccc(C#N)c3)cnc2O[C@@H]1CN(C)C(=O)C1CCOCC1	69	0
CCC(=O)Nc1ccc2c(c1)OC[C@H](C)N(C(=O)NC(C)C)C[C@@H](C)[C@@H](OC)CN(C)C2=O	4	x
SMILES	Pf Dd2 growth	C diff HTS
N#C[C@H]1[C@@H](c2ccc(C#CC3CC3)cc2)[C@H](CO)N1S(=O)(=O)c1ccccc1	-85*	4
COc1ccc2c3c(n(C)c2c1)[C@H](CO)N(C(=O)Nc1ccc(F)cc1)CC31CCN(C(=O)c2ccc3c(c2)OCO3)CC1	-88*	-13
Cc1cc(C(=O)Nc2cccc3c2O[C@H](CN(C)Cc2ccc4c(c2)OCO4)[C@@H](C)CN([C@@H](C)CO)C3=O)n(C)n1	-8	6
C[C@H](CO)N1C[C@H](C)[C@H](CN(C)C(=O)Nc2ccc(C(F)(F)F)cc2)OCCCC[C@H](C)Oc2ccc(NS(=O)(=O)c3cn(C)cn3)cc2C1=O	-24	16
C[C@@H]1CN([C@@H](C)CO)C(=O)c2cc(NC(=O)Nc3ccc(F)cc3)ccc2O[C@@H](C)CCCCO[C@H]1CN(C)Cc1ccc(Cl)c(Cl)c1	-68	x
C[C@@H]1CN([C@H](C)CO)C(=O)Cc2cc(NC(=O)Cc3cn(C)c4ccccc34)ccc2O[C@H]1CN(C)Cc1ccc(C(=O)O)cc1	-7	-6
C[C@@H]1CN([C@@H](C)CO)C(=O)c2cccc(NC(=O)C3CCCCC3)c2O[C@H]1CN(C)Cc1ccc(C(F)(F)F)cc1	-83*	9
